The values that follow come from PubChem BioAssay (NCI).

About 83,000 compounds went through this panel and 20% of them were active in at least one assay; those are over-represented in the sample as a whole.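 In brief: 96-well plates, 48 h treatment, single concentration, percent growth endpoint.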 Values without a mark were called inactive. Activity calls are given as the source filed them. Rule for the calls: active = growth percent below 10; inactive = the rest.

Some test systems named below: T-47D breast; BT-549 breast; MDA-MB-435 melanoma; SW-620 colon; MCF7 breast; HCT-116 colon; HCC-2998 colon; KM12 colon.
Holding throughout (experiment): NCI-60 one-dose screen, 48 h (100 = growth as untreated, 0 = no growth, -100 = all killed)
Conditions in all cases: 10 µM unless noted

In the case of `CSc1ccc(N=C=C(c2ccccc2)c2ccccc2)cc1`, the growth in the assay with T-47D breast is 81.9%; in the assay with BT-549 breast, 88.9%; with MDA-MB-435 melanoma, 97.4%; in the assay with SW-620 colon it was 86%; in the assay on MCF7 breast it was 78.5%; in the assay on HCT-116 colon it was 89.3%. In addition, the results for the growth in the assay on HCC-2998 colon and in the assay on KM12 colon were 100% and 102%, respectively.

For the compound `O=S(=O)(NCCCNc1cc(-c2cn(-c3ccccc3)nc2-c2cccc(O)c2)ccn1)c1ccccc1`, the growth in the assay with T-47D breast was 18.4%; in the assay on BT-549 breast it was 44.1%; with MDA-MB-435 melanoma, 52.3%; with SW-620 colon, 25.5%; in the assay with MCF7 breast, 31.6%; with HCT-116 colon it was 40%. The growth is 22.1% in the assay with HCC-2998 colon and 30.1% with KM12 colon.

Turning to `O=C1CC(c2nc3ccccc3s2)CN1C1CCCCC1` (stereo not drawn), the growth in the assay with T-47D breast is 88.2%; with BT-549 breast, 97.1%; in the assay with MDA-MB-435 melanoma it was 107%; with SW-620 colon it was 107%; with MCF7 breast, 89.1%; in the assay with HCT-116 colon, 108%. Besides, the growth was 95.2% with HCC-2998 colon and 98% in the assay with KM12 colon.

Turning to `CC1(C)CC(=O)C(c2c(-c3ccccc3)[nH]c3[nH]c(=S)[nH]c(=O)c23)=C(O)C1`, the growth in the assay on T-47D breast is 98.1%; with BT-549 breast, 106%; in the assay on MDA-MB-435 melanoma it was 90.8%; with SW-620 colon, 104%; in the assay with MCF7 breast, 99.6%; with HCT-116 colon, 102%. In addition, the growth in the assay on HCC-2998 colon was 108%; with KM12 colon it was 118%.

For the compound `c1ccc(CSc2ncnc3nc[nH]c23)nc1`, the growth in the assay with T-47D breast was 107%; in the assay with BT-549 breast it was 122%; with MDA-MB-435 melanoma it was 92.3%; with SW-620 colon, 113%; in the assay on MCF7 breast, 99.7%; with HCT-116 colon, 93.1%. The values for the growth in the assay with HCC-2998 colon and with KM12 colon were 125% and 106%, respectively.

Regarding `Cc1ccc(/C=C2\Oc3cc(OCC(=O)c4ccc(Cl)cc4)ccc3C2=O)cc1`, the growth in the assay on T-47D breast was 97.9%; in the assay on BT-549 breast, 110%; in the assay on MDA-MB-435 melanoma, 104%; with SW-620 colon, 97.1%; in the assay with MCF7 breast, 119%; in the assay on HCT-116 colon it was 89.5%. For the same compound, the growth was 92.6% in the assay on HCC-2998 colon and 104% in the assay with KM12 colon.

For the compound `CCCCCCCCCCCCCCCCCCNC(=O)[C@H]1CSC(c2ccc(OC)c(F)c2)N1` (stereo partly drawn), the growth is -62.5% (active) in the assay with T-47D breast; -60.2% (active) in the assay on BT-549 breast; -83% (active) in the assay on MDA-MB-435 melanoma; -60.2% (active) in the assay on SW-620 colon; -67.9% (active) in the assay on MCF7 breast; -72.7% (active) with HCT-116 colon. Also, the growth with HCC-2998 colon is -57.5% (active); in the assay with KM12 colon, -50.2% (active).

`COc1ccc(C(=O)/C=C/c2c[n+](=O)c3ccc(F)cc3n2[O-])cc1`: the growth in the assay on T-47D breast was 93.1%; in the assay with BT-549 breast it was 103%; in the assay with MDA-MB-435 melanoma, 119%; in the assay on SW-620 colon, 109%; in the assay on MCF7 breast it was 98.9%; in the assay on HCT-116 colon, 103%. Besides, the growth was 104% with HCC-2998 colon and 113% in the assay with KM12 colon.

Regarding `N#Cc1c(N)nc(N)nc1Nc1ccc(Br)cc1`, the growth in the assay on T-47D breast was 71.4%; in the assay on BT-549 breast, 86.2%; with MDA-MB-435 melanoma it was 104%; with SW-620 colon it was 105%; in the assay on MCF7 breast it was 61.6%; in the assay on HCT-116 colon, 137%. Also, the growth in the assay with HCC-2998 colon was 110%; in the assay with KM12 colon, 93.9%.

With `COc1cc(-c2cnc3nonc3n2)c(OC)c2c1OCO2`, the growth was 85.4% in the assay with T-47D breast; 105% in the assay on BT-549 breast; 111% with MDA-MB-435 melanoma; 101% in the assay with SW-620 colon; 81.3% with MCF7 breast; 99.1% in the assay on HCT-116 colon. For the same compound, the results for the growth in the assay on HCC-2998 colon and in the assay with KM12 colon were 102% and 103%, respectively.

Turning to `O=C(CN1CCN(c2cc3c(cc2F)c(=O)c(C(=O)N/N=C/c2ccccc2)cn3C2CC2)CC1)N/N=C\c1ccccc1`, the growth with T-47D breast is 92%; with BT-549 breast, 65.2%; in the assay with MDA-MB-435 melanoma, 78.6%; with SW-620 colon, 87.8%; in the assay with MCF7 breast, 53.2%; with HCT-116 colon, 70.7%. For the same compound, the values for the growth in the assay on HCC-2998 colon and in the assay on KM12 colon were 91% and 71.1%, respectively.

For `CCCCOc1ccc(NC(=O)n2nc(NC(C)=O)c3cc(NC(C)=O)ccc32)cc1`, the growth was 83.2% with T-47D breast; 81% with BT-549 breast; 92.3% with MDA-MB-435 melanoma; 121% in the assay with SW-620 colon; 91.9% in the assay on MCF7 breast; 88.8% in the assay with HCT-116 colon. The growth was 101% in the assay with HCC-2998 colon and 111% with KM12 colon.

`C[C@@H]1CCC2=C(CCC[C@]2(C)C(=O)O)[C@@]1(C)CCc1ccoc1`: the growth with T-47D breast was 94.9%; in the assay with BT-549 breast, 117%; with MDA-MB-435 melanoma, 107%; with SW-620 colon, 98.8%; with MCF7 breast it was 96.7%; in the assay on HCT-116 colon, 96%. For the same compound, the results for the growth with HCC-2998 colon and in the assay with KM12 colon were 87.6% and 97.7%, respectively.

For `CCCCCn1cnc2c(=S)nc[nH]c21`, the growth with T-47D breast was 90.8%; with BT-549 breast, 129%; in the assay with MDA-MB-435 melanoma, 105%; in the assay on SW-620 colon it was 97.8%; in the assay on MCF7 breast, 98.4%; in the assay with HCT-116 colon, 106%. Besides, the growth is 122% in the assay on HCC-2998 colon and 109% in the assay with KM12 colon.

Take `COc1ccc(-c2cc(-c3cccnc3)nc3sc4c(=O)n(-c5ccc(C)cc5)nnc4c23)cc1OC`: the growth in the assay with T-47D breast was 99.3%; in the assay with BT-549 breast it was 103%; with MDA-MB-435 melanoma, 99.3%; with SW-620 colon, 94.4%; in the assay on MCF7 breast, 99.7%; with HCT-116 colon, 95%. The growth with HCC-2998 colon was 109%; in the assay on KM12 colon it was 103%.

Regarding `CCN(CC)CCCC(C)N/C(=C1\C(=O)NC(=O)\C1=C(/NC(C)CCCN(CC)CC)c1cccc(OC)c1)c1cccc(OC)c1` (stereo not drawn), the growth in the assay with T-47D breast is 48.6%; with BT-549 breast, 2.98% (active); in the assay with MDA-MB-435 melanoma it was -81.6% (active); with SW-620 colon it was 0.116% (active); in the assay on MCF7 breast, 0.0378% (active); in the assay with HCT-116 colon, 2.62% (active). Also, the growth with HCC-2998 colon is -89.2% (active); in the assay on KM12 colon, 1.06% (active).
